Hits are enriched below; roughly 6% of the tested compounds scored in any of these assays.
D1 agonist: human D1 receptor agonism | P21728 | HEK293 T-REx D1 cells, calcium flux, agonist mode | activation, % at 2 µM | 1% of 360,000 active | AID 504660; in the data active means activation above about 30%
Target sequence (P21728 whole entry, looked up): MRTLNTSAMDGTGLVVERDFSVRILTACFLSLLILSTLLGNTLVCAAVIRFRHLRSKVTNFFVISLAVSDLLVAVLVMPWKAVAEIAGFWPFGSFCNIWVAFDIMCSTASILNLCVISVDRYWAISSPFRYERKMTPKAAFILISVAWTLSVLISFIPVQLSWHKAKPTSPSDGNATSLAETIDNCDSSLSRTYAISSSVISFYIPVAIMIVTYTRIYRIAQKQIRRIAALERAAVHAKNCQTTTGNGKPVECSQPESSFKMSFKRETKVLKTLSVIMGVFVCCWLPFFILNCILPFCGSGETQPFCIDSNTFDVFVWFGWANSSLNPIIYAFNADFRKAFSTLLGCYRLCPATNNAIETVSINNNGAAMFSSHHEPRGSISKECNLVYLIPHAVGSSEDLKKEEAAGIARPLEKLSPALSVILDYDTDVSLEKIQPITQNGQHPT
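Agonism was scored from calcium flux recorded over 180 s (1 read/s) after pintool compound addition, following a 10-cycle baseline. Cells were inducible force-coupled HEK293 TREx D1, plated overnight at 30 C and loaded with no-wash calcium dye.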
BCR signal inh: blocks chronic active B-cell receptor signaling | Potency, µM (highest dose often 46.1 µM), actives largely listed as inhibitors | 0.05% of 340,000 active | ABC-DLBCL IkBa-CBG/CBR reporter, luminescence ratio, 4 h; active means well fitted inhibition curve with a large enough effect in the signal ratio, with a control signal flat, not every such curve was filed as active; inconclusive means small, poorly fitted or top-dose-only effect, or effect the other way, or a change in a side signal; the % refers to the signal ratio
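TMD8 human ABC-DLBCL cells with doxycycline-inducible IκBα–green luciferase fusion and unfused red luciferase, in 0.5% FBS medium; compounds up to 46 uM, 4 h at 37C. Green/red luminescence ratio, filter-overlap corrected, fitted to concentration-response curves.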
D3 ag: activates the human D3 dopamine receptor. P35462. D3R DiscoveRx beta-arrestin cells, luminescence, 90 min. max activation, %. 0.58% of 410,000 active; in the data active means max activation above about 30%
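Agonist mode: compounds and dopamine controls were applied to plated cells for 90 min at 37 degrees C after an overnight attachment at 1500 cells/well. Luminescent read-out followed 30 - 60 minutes at room temperature with DiscoveRx detection reagent.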
DRD3 antagonist: antagonists of human D3 dopamine receptor | 2.5% of 360,000 active | D3R cells, DiscoveRx beta-arrestin luminescence, antagonist mode; active compounds read low | max response, negative = inhibition, % | P35462; in the data active means max response below about -50%; inconclusive means no clear call, values can overlap the other calls
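Cells plated overnight at 1500 cells/well, then exposed to library compounds with dopamine controls for 90 minutes at 37 degrees C. DiscoveRx reagent added for 30–60 minutes at room temperature; luminescence read, quantitative HTS format.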
D1 potentiator: human D1 dopamine receptor positive modulation. HEK293 TREx D1 cells, calcium flux, dopamine EC20 potentiation. potentiation, % at 10 µM. AID 504651. 0.036% of 360,000 active. P21728; in the data active means potentiation above about 30%
D1 antagonist: blocks dopamine activation of the human D1 receptor. P21728. HEK293 TREx D1 cells, calcium flux, dopamine EC80; active compounds read low. activity change, negative = inhibition, % at 10 µM. 3.2% of 360,000 active. AID 504652; in the data active means activity change below about -30%
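Antagonism measured as reduced calcium response to an EC80 dopamine addition following 180 s compound pre-read; cells were inducible HEK293 Trex D1 plated overnight at 30 C, read kinetically at 1 cycle/sec.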
A number is an active result; i = inactive; ? = inconclusive; nt = no result given; ! = not active in a repeat.

SMILES	D1 agonist	BCR signal inh	D3 ag	DRD3 antagonist	D1 potentiator	D1 antagonist
O=C(Cn1c(-c2cccs2)cc2cc(F)ccc21)N1CCN(c2ccccc2)CC1	i	nt	i	nt	i	i
COC(=O)Cn1c(SCCOc2ccccc2OC)nc2ccccc21	i	nt	i	nt	i	i
OC(COc1ccc(Cl)cc1)CN1CCCCC1 (stereo unspecified)	i	i	i	-55	i	i
O=C(CCN1CCC(c2ccccc2)C1)c1ccc2c(c1)OCCO2 (stereo unspecified)	i	?	i	-66.2	i	i
COc1ccc(CCNc2nc(C)nc3c2nnn3Cc2ccccc2)cc1	i	i	i	i	i	-57
CCOc1ccc(NC(=O)N(Cc2ccc(CC)cc2)Cc2cn[nH]c2-c2ccc(OC)cc2)cc1	i	nt	i	nt	i	i
CCCNC(=O)Nc1ccc2c(c1)OC[C@H](C)N(C(=O)C1CCCCC1)C[C@@H](C)[C@H](OC)CN(C)C2=O	nt	nt	i	i	nt	nt
COc1ccc(C(=O)N2CCCC(C)(C(=O)NS(=O)(=O)C3CC3)C2)cc1 (stereo unspecified)	nt	nt	i	-52.9	nt	nt
CS(=O)(=O)Nc1nnc(SCC(=O)Nc2cccc([N+](=O)[O-])c2)s1	i	i	i	i	i	-78.6
COC(=O)c1ccc(CSc2nc3ccccc3[nH]2)o1	i	i	i	i	i	i
CC1(C(=O)NCc2ccc3c(c2)OCO3)CCN1C(=O)Cc1ccc(Cl)cc1Cl (stereo unspecified)	nt	nt	i	i	nt	nt
N#C/C(=C\c1ccc(-c2ccccc2C(=O)O)o1)c1nc2ccccc2[nH]1	38	i	i	i	i	i
CCCCC(=O)Nc1nc(C)c(C(C)=O)s1	i	i	i	i	nt	-50
CC(C)OC(=O)c1cccc(C(=O)Oc2ccccc2)n1	i	i	i	-58.9	i	i
CN(C)CCCn1c(NC(=O)C2CCCCC2)nc2ccccc21	i	i	i	-52	i	i
CCOC(=O)c1c(NC(C)=O)sc2c1CCC(C=O)=C2Sc1ccccc1	i	?	i	-58.2	i	i
O=C(COc1ccccc1)Nc1c(C(=O)N2CCN(c3ccc(F)cc3)CC2)oc2ccccc12	i	nt	i	nt	i	-31
CCN1CCc2c(OCc3ccccc3)cccc2C1=O	i	?	i	i	i	-38
COc1ccc(CNC(=O)c2cc3c(=O)n4cccc(C)c4nc3s2)cc1	i	nt	i	nt	i	i
CCOC(=O)CCCCCC(=O)Nc1ccc2c(c1)C(=O)N([C@H](C)CO)C[C@@H](C)[C@H](CN(C)S(=O)(=O)c1cn(C)cn1)O2	nt	?	47	i	nt	nt
Cc1cccc(-n2cc(-c3ccccc3)c3c(=O)[nH]cnc32)c1	i	i	i	i	i	-45.2
CCOC(=O)c1cccc(NC(=O)CC2C(=O)N(c3ccc(OC)cc3)C(=O)N2C2CCCC2)c1 (stereo unspecified)	i	nt	i	nt	i	-35
Cn1nnnc1SCC(=O)NC(=O)Cc1ccccc1	i	i	i	?	i	-44.0
CC(C)NC(=O)C1(C)CSCC(=O)N1CCCn1ccnc1 (stereo unspecified)	nt	nt	i	i	nt	nt
CCOC(=O)c1ccc(-c2ccc(/C=C(\C#N)C(=O)Nc3cccc(C)c3)o2)cc1	i	i	i	nt	i	i
SMILES	D1 agonist	BCR signal inh	D3 ag	DRD3 antagonist	D1 potentiator	D1 antagonist
Cc1ccccc1OCC(O)Cn1c(=N)n(Cc2ccccc2)c2ccccc21 (stereo unspecified)	44.8	?	i	i	i	-37.7
COc1ccc(NC(=O)CSc2oc(-c3cccs3)nc2S(=O)(=O)c2ccc(Br)cc2)c(OC)c1	i	nt	i	nt	i	i
CCCCNC(=O)C(CC)Sc1nc2ccccc2c(=O)n1CCc1ccc(OC)c(OC)c1 (stereo unspecified)	i	i	i	nt	i	i
O=C(NCCSc1ccc(Cl)cc1)c1ccc(CN2CCOCC2)cc1	i	i	i	i	i	i
CCCCC(=O)OCC(=O)[C@]1(O)Cc2c(O)c3c(c(O)c2[C@@H](O[C@H]2C[C@H](NC(=O)C(F)(F)F)[C@H](O)[C@H](C)O2)C1)C(=O)c1c(OC)cccc1C3=O	nt	nt	i	nt	nt	nt
Cc1ccc(C2C(C(=O)O)c3ccccc3C(=O)N2C)c(C)c1 (stereo unspecified)	i	i	i	i	i	-40
CC1CCN(S(=O)(=O)c2cc(C(=O)NCc3ccc(F)cc3)n(C)c2)CC1	i	nt	i	nt	i	i
CNC[C@H](O)c1ccc(O)c(O)c1	i	i	i	i	i	i
Cc1ccc(NC(=O)C(C)Sc2nc(-c3ccccc3)c(C#N)c(=O)[nH]2)c(C)c1 (stereo unspecified)	i	nt	i	nt	i	i
CCOC(=O)c1ccc(NS(=O)(=O)c2cc(-c3onc(C)c3C)ccc2C)cc1	i	nt	i	nt	i	i
CC1(C(=O)NS(=O)(=O)c2cccs2)CCN1C(=O)CCc1ccc(Cl)cc1Cl (stereo unspecified)	nt	nt	i	i	nt	nt
CN1C/C(=C/c2ccncc2)C(=O)/C(=C/c2ccncc2)C1	i	?	i	i	i	i
COc1ccc(-c2[nH]ncc2CN2CCCC(C(=O)c3ccc(OC)cc3OC)C2)cc1 (stereo unspecified)	i	?	i	i	i	-31
Cc1cc(C)c(/C=C/c2onc(C)c2S(=O)(=O)N2CCC(C(=O)N3CCN(c4ccc(Cl)cc4)CC3)CC2)c(C)c1	i	nt	i	nt	i	i
O=C(Nc1ccc(F)c(Cl)c1)c1cc(S(=O)(=O)N2CCCc3ccccc32)ccc1F	i	?	i	nt	i	i
Cc1ccc(-c2nnn(CC(=O)N(c3cccc(F)c3)C(C(=O)NC(C)(C)C)c3ccco3)n2)o1 (stereo unspecified)	i	?	i	i	i	-39
CCc1ccc(NC(=O)N2CC=C(c3c[nH]c4ccccc34)CC2)cc1	i	nt	i	nt	i	i
CCOC(=O)CC1(CC)Oc2ccccc2N1S(=O)(=O)c1ccc(C)cc1 (stereo unspecified)	nt	nt	i	i	nt	nt
CCCNC(=O)c1onc(CSc2ccccn2)c1C(=O)NCCC	i	i	i	i	i	-38
O=C(NCC(c1cccs1)S(=O)(=O)c1cccs1)c1cccc(F)c1 (stereo unspecified)	i	i	i	nt	i	i
Cc1cc(C)c(NC(=O)Cn2c(=O)n(CCC(=O)NCc3ccc4c(c3)OCO4)c(=O)c3ccccc32)c(C)c1	i	nt	i	nt	i	i
CC(C)(C)c1ccccc1OCCOCCNCc1ccccc1	36.4	i	i	-77.7	i	i
Cn1c(=O)c([N+](=O)[O-])c(-n2ccnc2)c2ccccc21	i	?	i	-51	i	i
O=C(NCc1ccc(Cl)cc1)C(=O)Nc1ccc(Br)cc1	i	nt	i	nt	i	i
CCOC(=O)c1[nH]c(CN2CCN(c3ccc(OC)cc3)CC2)c(C(=O)OCC)c1C	64	?	i	i	nt	i
Cc1ccc(Cn2c(SCc3ccc(C(=O)NC4CCCC4)cc3)nc3ccncc32)cc1	i	nt	i	nt	i	-37
O=C(Nc1cccc(-n2cnnn2)c1)c1ccco1	i	i	i	i	i	-57.0
Cc1ccc(CN2CCC(c3cc(-c4cccs4)n[nH]3)CC2)cc1	i	i	i	-78	i	i

From PubChem BioAssay
